Laboratory results as given in PubChem BioAssay (EPA / NIEHS).
Records with an inconclusive call do not appear. Active and inactive are the calls of the source. How the source made its calls: active means hit-call score of the fitted dose curve at least 0.9, where 1 is the maximum; inconclusive means response in the unintended direction; inactive means score below 0.9.

Assays:
[1] = target: human Sirtuin 1 (SIRT1), SIRT1 (gene 23411) (UniProt Q96EB6); assay: NVS_ENZ_hSIRT1: NovaScreen (NVS) Enzymatic Assay for human Sirtuin 1 (SIRT1) (AID 2283219)
human Sirtuin 1 (SIRT1), SIRT1 (gene 23411), sequence (Q96EB6 whole entry, looked up): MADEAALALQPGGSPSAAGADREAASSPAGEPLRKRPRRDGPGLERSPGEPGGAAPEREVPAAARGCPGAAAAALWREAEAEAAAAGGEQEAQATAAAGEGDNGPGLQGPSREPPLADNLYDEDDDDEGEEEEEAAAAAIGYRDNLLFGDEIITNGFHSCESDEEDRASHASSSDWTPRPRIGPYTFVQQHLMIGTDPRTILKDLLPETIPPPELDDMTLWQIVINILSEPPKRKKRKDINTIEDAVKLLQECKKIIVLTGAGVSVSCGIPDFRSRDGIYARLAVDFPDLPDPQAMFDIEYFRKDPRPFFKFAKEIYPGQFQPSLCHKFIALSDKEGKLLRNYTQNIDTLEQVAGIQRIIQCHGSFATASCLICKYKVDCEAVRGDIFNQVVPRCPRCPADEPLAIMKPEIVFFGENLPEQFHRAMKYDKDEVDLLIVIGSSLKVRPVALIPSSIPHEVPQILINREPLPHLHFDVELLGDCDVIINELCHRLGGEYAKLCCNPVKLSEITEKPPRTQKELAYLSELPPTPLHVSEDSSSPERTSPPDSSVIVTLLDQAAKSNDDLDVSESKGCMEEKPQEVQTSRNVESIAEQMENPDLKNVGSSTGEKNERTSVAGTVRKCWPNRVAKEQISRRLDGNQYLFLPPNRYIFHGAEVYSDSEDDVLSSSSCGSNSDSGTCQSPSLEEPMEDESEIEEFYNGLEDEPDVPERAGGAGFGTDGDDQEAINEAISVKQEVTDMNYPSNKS
In short: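 Cell-free recombinant SIRT1 with a fluorescent substrate; substrate and product separated by electrophoretic mobility shift and read by fluorescence intensity, 1 h after dosing. Primary screen at 25 uM in duplicate; hits re-run in concentration-response up to 50 uM, relative to DMSO.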

[2] = target: human Sirtuin 2 (SIRT2), SIRT2 (gene 22933) (UniProt Q8IXJ6); assay: NVS_ENZ_hSIRT2: NovaScreen (NVS) Enzymatic Assay for human Sirtuin 2 (SIRT2) (AID 2283217)
Protocol: (§1) NVS_ENZ_hSIRT2 is a biochemical, single-readout assay that uses extracted gene-proteins in a cell-free assay. Measurements were taken 1 hour after chemical dosing in a 384-well plate.NVS_ENZ_hSIRT2 is one of one assay component(s) measured or calculated from the NVS_ENZ_hSIRT2 assay. It is designed to make measurements of enzyme activity, a form of enzyme reporter, as detected with fluorescence intensity signals by Fluorescence and electrophoretic mobility shift technology.Data from the assay component NVS_ENZ_hSIRT2 was analyzed into 1 assay endpoint. This assay endpoint, NVS_ENZ_hSIRT2, was analyzed in the positive analysis fitting direction relative to DMSO as the negative control and baseline of activity. Using a type of enzyme reporter, loss-of-signal activity can be used to understand changes in the enzymatic activity as they relate to the gene SIRT2. Furthermore, this assay endpoint can be referred to as a primary readout, because this assay has produced multiple assay endpoints where this one serves a enzymatic activity function. To generalize the intended target to other relatable targets, this assay endpoint is annotated to the hydrolase intended target family, where the subfamily is protein deacetylase.
Binding assays used specific radioligands (tritiated, iodinated) with non-radioactive competitive displacement ligands in agonist or antagonist protocols (as indicated) and various reference compounds and inhibitors to titrate specific binding to receptors and transporters. Most enzyme assays (CYPs, kinases, phosphatases, proteases, HDACs) used recombinant protein and specific substrates (fluorescence mostly, some colorimetric and radioactive) and inhibitors, followed by a biochemical separation of substrate and product. All assays for the biochemical HTS were initially run in duplicate at a single concentration (10 uM for CYP450 assays and 25 uM for all others). […]

[3] = target: human Sirtuin 3 (SIRT3), SIRT3 (gene 23410) (UniProt Q9NTG7); assay: NVS_ENZ_hSIRT3: NovaScreen (NVS) Enzymatic Assay for human Sirtuin 3 (SIRT3) (AID 2283222)
human Sirtuin 3 (SIRT3), SIRT3 (gene 23410), sequence (Q9NTG7 whole entry, looked up): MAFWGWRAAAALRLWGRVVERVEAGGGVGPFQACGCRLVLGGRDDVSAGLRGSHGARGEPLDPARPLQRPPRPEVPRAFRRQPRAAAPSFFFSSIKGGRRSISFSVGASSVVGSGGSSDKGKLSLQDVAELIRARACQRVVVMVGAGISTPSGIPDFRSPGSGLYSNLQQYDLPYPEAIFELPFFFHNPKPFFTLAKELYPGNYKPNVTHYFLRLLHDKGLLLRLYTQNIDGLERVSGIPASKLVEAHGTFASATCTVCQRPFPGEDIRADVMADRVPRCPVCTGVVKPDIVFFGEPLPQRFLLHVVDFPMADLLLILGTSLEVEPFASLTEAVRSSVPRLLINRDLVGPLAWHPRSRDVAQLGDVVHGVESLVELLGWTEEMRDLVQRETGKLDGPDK
In short: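 Cell-free enzyme assay with recombinant protein and fluorescent substrate, product separated by electrophoretic mobility shift; read 1 hour after dosing. Screened in duplicate at 25 uM, then singleton concentration-response up to 50 uM; loss of signal versus DMSO.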

[4] = target: human SRC Proto-Oncogene, Non-receptor Tyrosine Kinase (SRC), SRC (gene 6714) (UniProt P12931); assay: NVS_ENZ_hSRC: NovaScreen (NVS) Enzymatic Assay for human SRC Proto-Oncogene, Non-receptor Tyrosine Kinase (SRC) (AID 2283223)
human SRC Proto-Oncogene, Non-receptor Tyrosine Kinase (SRC), SRC (gene 6714), sequence (P12931 whole entry, looked up): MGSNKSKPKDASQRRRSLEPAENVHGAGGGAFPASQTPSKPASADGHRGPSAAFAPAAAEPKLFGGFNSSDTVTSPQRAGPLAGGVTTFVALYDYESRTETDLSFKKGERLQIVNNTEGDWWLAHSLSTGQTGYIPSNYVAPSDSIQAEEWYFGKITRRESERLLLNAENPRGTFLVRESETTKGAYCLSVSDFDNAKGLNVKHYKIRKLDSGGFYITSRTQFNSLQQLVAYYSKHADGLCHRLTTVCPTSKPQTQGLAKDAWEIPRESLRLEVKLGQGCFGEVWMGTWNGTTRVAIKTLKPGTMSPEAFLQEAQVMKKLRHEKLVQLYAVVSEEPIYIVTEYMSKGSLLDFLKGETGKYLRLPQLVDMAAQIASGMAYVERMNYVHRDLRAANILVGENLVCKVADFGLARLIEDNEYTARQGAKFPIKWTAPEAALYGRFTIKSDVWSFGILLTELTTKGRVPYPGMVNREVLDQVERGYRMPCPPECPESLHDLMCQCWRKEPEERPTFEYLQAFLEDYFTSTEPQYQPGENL
In short: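 Cell-free kinase activity assay with fluorescent substrate, product separated by electrophoretic mobility shift, read 1 h after dosing. Duplicate single point at 25 uM, then concentration-response up to 50 uM; loss of signal versus DMSO.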

[5] = target: human Vascular Endothelial Growth Factor Receptor 1 (VEGFR1), FLT1 (gene 2321) (UniProt P17948); assay: NVS_ENZ_hVEGFR1: NovaScreen (NVS) Enzymatic Assay for human Vascular Endothelial Growth Factor Receptor 1 (VEGFR1) (AID 2283226)
human Vascular Endothelial Growth Factor Receptor 1 (VEGFR1), FLT1 (gene 2321), sequence (P17948 whole entry, looked up): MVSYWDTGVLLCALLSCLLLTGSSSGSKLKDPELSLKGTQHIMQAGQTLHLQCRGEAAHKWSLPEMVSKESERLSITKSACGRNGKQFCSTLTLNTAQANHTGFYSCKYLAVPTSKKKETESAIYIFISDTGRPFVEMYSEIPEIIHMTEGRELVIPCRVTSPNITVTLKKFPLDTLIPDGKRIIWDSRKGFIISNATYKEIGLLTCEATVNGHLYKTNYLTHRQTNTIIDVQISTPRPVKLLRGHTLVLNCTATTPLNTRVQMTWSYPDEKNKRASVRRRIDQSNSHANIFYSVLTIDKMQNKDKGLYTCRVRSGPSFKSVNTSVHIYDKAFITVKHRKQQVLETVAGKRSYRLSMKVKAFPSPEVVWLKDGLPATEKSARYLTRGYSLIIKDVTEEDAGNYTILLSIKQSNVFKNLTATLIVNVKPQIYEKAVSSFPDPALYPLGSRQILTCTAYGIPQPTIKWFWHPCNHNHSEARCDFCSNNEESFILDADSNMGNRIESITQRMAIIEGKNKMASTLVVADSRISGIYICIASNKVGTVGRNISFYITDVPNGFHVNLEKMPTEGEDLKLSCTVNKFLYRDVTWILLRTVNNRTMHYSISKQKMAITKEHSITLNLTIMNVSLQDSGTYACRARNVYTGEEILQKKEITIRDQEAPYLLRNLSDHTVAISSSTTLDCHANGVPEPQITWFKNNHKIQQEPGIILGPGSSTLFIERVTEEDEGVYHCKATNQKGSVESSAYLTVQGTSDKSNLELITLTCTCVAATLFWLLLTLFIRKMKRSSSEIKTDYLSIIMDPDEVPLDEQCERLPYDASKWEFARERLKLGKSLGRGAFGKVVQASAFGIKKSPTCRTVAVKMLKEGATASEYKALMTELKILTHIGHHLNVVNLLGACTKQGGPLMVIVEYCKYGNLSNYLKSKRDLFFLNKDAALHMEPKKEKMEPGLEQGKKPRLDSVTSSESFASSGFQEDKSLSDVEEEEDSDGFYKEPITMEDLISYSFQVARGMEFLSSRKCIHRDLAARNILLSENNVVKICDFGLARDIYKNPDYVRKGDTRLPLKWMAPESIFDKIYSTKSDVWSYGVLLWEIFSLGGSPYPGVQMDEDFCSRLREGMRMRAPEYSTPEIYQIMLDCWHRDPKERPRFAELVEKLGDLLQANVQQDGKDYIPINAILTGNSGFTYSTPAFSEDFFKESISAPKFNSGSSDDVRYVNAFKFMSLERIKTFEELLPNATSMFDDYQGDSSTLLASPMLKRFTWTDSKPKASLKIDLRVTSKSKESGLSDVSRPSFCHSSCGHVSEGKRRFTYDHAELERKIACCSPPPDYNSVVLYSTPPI
In short: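 Cell-free assay of recombinant human VEGFR1 kinase with substrate, measured 1 h after dosing; fluorescence with electrophoretic mobility-shift separation of substrate and product, referenced to DMSO; primary screen at 25 uM in duplicate, actives then run in concentration series.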

[6] = target: human Vascular Endothelial Growth Factor Receptor 2 (VEGFR2), KDR (gene 3791) (UniProt P35968); assay: NVS_ENZ_hVEGFR2: NovaScreen (NVS) Enzymatic Assay for human Vascular Endothelial Growth Factor Receptor 2 (VEGFR2) (AID 2283230)
human Vascular Endothelial Growth Factor Receptor 2 (VEGFR2), KDR (gene 3791), sequence (P35968 whole entry, looked up): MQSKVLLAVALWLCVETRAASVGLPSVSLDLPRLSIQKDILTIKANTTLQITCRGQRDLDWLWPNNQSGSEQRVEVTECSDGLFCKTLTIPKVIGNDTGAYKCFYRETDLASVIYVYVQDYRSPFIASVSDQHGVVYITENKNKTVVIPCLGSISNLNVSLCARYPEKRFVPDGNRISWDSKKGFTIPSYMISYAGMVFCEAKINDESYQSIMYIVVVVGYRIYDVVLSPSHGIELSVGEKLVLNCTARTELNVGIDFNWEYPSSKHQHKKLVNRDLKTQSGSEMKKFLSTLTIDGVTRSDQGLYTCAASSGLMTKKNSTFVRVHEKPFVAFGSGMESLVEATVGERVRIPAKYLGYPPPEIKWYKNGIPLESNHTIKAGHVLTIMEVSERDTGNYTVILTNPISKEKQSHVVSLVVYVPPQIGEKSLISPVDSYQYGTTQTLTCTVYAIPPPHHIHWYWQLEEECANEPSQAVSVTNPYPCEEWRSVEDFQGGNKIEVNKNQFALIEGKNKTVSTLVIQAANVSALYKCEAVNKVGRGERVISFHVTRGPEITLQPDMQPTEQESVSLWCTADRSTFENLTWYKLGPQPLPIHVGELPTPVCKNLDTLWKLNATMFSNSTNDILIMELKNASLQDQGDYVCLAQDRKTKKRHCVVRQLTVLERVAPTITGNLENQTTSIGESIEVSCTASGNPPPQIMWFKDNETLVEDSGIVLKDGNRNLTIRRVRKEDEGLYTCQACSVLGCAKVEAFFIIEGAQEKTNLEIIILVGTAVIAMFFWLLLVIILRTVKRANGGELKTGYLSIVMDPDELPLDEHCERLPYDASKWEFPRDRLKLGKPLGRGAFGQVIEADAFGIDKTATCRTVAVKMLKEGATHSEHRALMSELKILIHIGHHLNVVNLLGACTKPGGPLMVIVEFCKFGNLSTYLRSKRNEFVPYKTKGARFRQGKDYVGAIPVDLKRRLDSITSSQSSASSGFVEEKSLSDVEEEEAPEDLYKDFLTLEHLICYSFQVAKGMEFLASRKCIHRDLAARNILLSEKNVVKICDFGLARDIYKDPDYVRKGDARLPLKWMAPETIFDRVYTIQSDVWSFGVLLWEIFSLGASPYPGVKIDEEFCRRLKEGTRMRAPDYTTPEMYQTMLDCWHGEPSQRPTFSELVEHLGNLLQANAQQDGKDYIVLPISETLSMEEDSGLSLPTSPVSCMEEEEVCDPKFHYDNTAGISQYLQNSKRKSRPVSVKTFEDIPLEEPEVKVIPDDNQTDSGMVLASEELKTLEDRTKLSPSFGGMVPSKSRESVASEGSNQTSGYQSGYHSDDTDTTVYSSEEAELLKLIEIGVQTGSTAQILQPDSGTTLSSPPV
In short: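 Cell-free recombinant VEGFR2 kinase, fluorescent substrate with electrophoretic mobility-shift separation; read 1 h after dosing. Screened at 25 uM in duplicate, hits to concentration-response up to 50 uM; loss-of-signal versus DMSO.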

[7] = target: rabbit Imidazoline 2 Central (I2C), CKB (gene 100009085) (UniProt P00567); assay: NVS_ENZ_rabI2C: NovaScreen (NVS) Enzymatic Assay for rabbit Imidazoline 2 Central (I2C) (AID 2283228)
rabbit Imidazoline 2 Central (I2C), CKB (gene 100009085), sequence (P00567 whole entry, looked up): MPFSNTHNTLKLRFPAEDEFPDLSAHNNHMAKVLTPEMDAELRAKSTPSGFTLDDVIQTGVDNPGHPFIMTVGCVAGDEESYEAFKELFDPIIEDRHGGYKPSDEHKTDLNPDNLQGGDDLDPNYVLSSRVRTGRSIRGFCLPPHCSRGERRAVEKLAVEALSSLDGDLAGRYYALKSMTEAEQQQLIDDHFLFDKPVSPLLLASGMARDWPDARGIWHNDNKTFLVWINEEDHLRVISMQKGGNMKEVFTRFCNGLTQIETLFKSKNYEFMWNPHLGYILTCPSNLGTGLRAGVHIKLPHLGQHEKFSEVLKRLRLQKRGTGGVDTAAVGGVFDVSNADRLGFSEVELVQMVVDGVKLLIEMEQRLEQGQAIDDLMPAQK
Protocol: NVS_ENZ_rabI2C is a biochemical, single-readout assay that uses extracted gene-proteins from Rabbit brain membranes in a tissue-based cell-free assay. Measurements were taken 1.5 hours after chemical dosing in a 48-well plate.NVS_ENZ_rabI2C is one of one assay component(s) measured or calculated from the NVS_ENZ_rabI2C assay. It is designed to make measurements of enzyme activity, a form of enzyme reporter, as detected with scintillation counting signals by Filter-based radiodetection technology.Data from the assay component NVS_ENZ_rabI2C was analyzed into 1 assay endpoint. This assay endpoint, NVS_ENZ_rabI2C, was analyzed in the positive analysis fitting direction relative to DMSO as the negative control and baseline of activity. Using a type of enzyme reporter, loss-of-signal activity can be used to understand changes in the enzymatic activity as they relate to the gene CKB. Furthermore, this assay endpoint can be referred to as a primary readout, because this assay has produced multiple assay endpoints where this one serves a enzymatic activity function. To generalize the intended target to other relatable targets, this assay endpoint is annotated to the oxidoreductase intended target family, where the subfamily is imidazoline receptor.
Binding assays used specific radioligands (tritiated, iodinated) with non-radioactive competitive displacement ligands in agonist or antagonist protocols (as indicated) and various reference compounds and inhibitors to titrate specific binding to receptors and transporters. Most enzyme assays (CYPs, kinases, phosphatases, proteases, HDACs) used recombinant protein and specific substrates (fluorescence mostly, some colorimetric and radioactive) and inhibitors, followed by a biochemical separation of substrate and product. All assays for the biochemical HTS were initially run in duplicate at a single concentration (10 uM for CYP450 assays and 25 uM for all others). Assay-chemical combinations meeting a pre-defined threshold (e.g., 30% inhibition and other criteria defined below) were then run in singleton concentration-response format with maximum concentration of 20 uM for CYPs and 50 uM for all others. Each assay was run with positive and negative controls, and concurrent controls on every plate. The follow-up (secondary) screen tested active chemical-pairs in concentration series, as well as a few additional assays not tested in the primary screen, some selected negative inactives, and several cases re-run in the concentration series for confirmatory purposes.

[8] = target: human Vascular Endothelial Growth Factor Receptor 3 (VEGFR3), FLT4 (gene 2324) (UniProt P35916); assay: NVS_ENZ_hVEGFR3: NovaScreen (NVS) Enzymatic Assay for human Vascular Endothelial Growth Factor Receptor 3 (VEGFR3) (AID 2283229)
Protocol: as §1, with “NVS_ENZ_hVEGFR3” for “NVS_ENZ_hSIRT2”, “96-well plate.NVS_ENZ_hVEGFR3” for “384-well plate.NVS_ENZ_hSIRT2”, “NVS_ENZ_hVEGFR3,” for “NVS_ENZ_hSIRT2,”, “FLT4.” for “SIRT2.”, “kinase” for “hydrolase”, “receptor tyrosine kinase. […]” for “protein deacetylase.”

[9] = target: human Tropomyosin Receptor Kinase A (TRKA), NTRK1 (gene 4914) (UniProt P04629); assay: NVS_ENZ_hTrkA: NovaScreen (NVS) Enzymatic Assay for human Tropomyosin Receptor Kinase A (TRKA) (AID 2283224)
In short: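 Recombinant human TrkA activity read after 1 h by fluorescence with electrophoretic mobility shift separating substrate and product. Primary screen in duplicate at 25 uM; actives were rerun in concentration-response up to 50 uM. Loss of signal versus DMSO.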

[10] = target: human Protein Tyrosine Phosphatase Receptor Type M (PTPRM), PTPRM (gene 5797) (UniProt P28827); assay: NVS_ENZ_hPTPRM: NovaScreen (NVS) Enzymatic Assay for human Protein Tyrosine Phosphatase Receptor Type M (PTPRM) (AID 2283215)
In short: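 Cell-free recombinant PTPRM with fluorogenic substrate; product separated from substrate by electrophoretic mobility shift and read by fluorescence, 1.33 h after dosing. Primary screen single concentration (25 uM) in duplicate; actives retested in concentration series; loss of signal versus DMSO.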

Cc1cccc([N+](=O)[O-])c1C
outcome [1]: inactive

CC(C)c1ccc(C(=O)N=C(N)N)cc1S(C)(=O)=O
outcome [2]: inactive
outcome [3]: inactive

Cc1oc(-c2ccccc2)nc1CCOc1cccc2c1ccn2CCC(=O)O
outcome [4]: inactive
outcome [5]: inactive
outcome [6]: inactive

c1cc(-c2ccncc2)ccn1
outcome [1]: inactive

CCCCc1ccc2c(n1)[C@@H](c1ccc(OC)cc1C[C@H](C)C(=O)O)[C@H](C(=O)O)[C@H]2c1ccc2c(c1)OCO2
outcome [5]: inactive

Oc1ccc2c(c1)OC[C@@H](N1CCC(O)(c3ccc(F)cc3)CC1)[C@H]2O
outcome [7]: inactive

O=c1[nH]cc(F)c(=O)[nH]1
outcome [6]: inactive

CN[C@H]1CC[C@@H](c2ccc(Cl)c(Cl)c2)c2ccc(S(N)(=O)=O)cc21
outcome [6]: inactive

NCCO
outcome [1]: inactive
outcome [4]: inactive
outcome [5]: inactive
outcome [8]: inactive
outcome [6]: inactive

O=C(N[C@@H](Cc1ccccc1)[C@@H](O)C(=O)N1C[C@@H](O)[C@@H](O)C1)c1cc2cc(Cl)ccc2[nH]1
outcome [7]: inactive

Cc1cc(NC(=O)C(=O)O)cc(C)c1Oc1ccc(O)c2c1CCC2
AC50 [1]: 25 µM (active)

Nc1ccccc1N
outcome [7]: inactive

CCCCCCCCCCC
outcome [5]: inactive

Cc1ccc(C(C)C)c(O)c1
outcome [1]: inactive

CCOC(=O)CCC(=O)OCC
outcome [7]: inactive

CCc1c(C(=O)NN2CCCCC2)nn(-c2ccc(Cl)cc2Cl)c1-c1ccc(Br)cc1
outcome [5]: inactive
outcome [6]: inactive

Cc1cccc(Nc2cc(Cl)nc(SCC(=O)O)n2)c1C
outcome [1]: inactive
outcome [3]: inactive

CCCCCCCC=O
outcome [1]: inactive

FC(F)(F)C(F)(F)C(F)(F)C(F)(F)C(F)(F)C(F)(F)CCI
outcome [9]: inactive
outcome [5]: inactive

CC1(C)CC(N=C=O)CC(C)(CN=C=O)C1 (stereo unspecified)
outcome [3]: inactive

CC1(C)NC(=O)NC1=O
outcome [4]: inactive

CCCc1cc(=O)[nH]c(=S)[nH]1
outcome [4]: inactive

CCCCCCOCCO
outcome [6]: inactive

Cc1nc(-c2ccc3c(c2)CCN(CCC2CCC(NC(=O)/C=C/c4ccc(F)cc4)CC2)CC3)no1 (stereo unspecified)
outcome [2]: inactive
outcome [1]: inactive
outcome [3]: inactive

CCOc1ccc2c(c1)C(C)=CC(C)(C)N2
outcome [7]: inactive

Cc1c(C(=O)O)c(O)cc2c1C(=O)c1c(O)c([C@@H]3O[C@H](CO)[C@@H](O)[C@H](O)[C@H]3O)c(O)c(O)c1C2=O
outcome [1]: inactive

CCCCCCCCCCCCCO
outcome [6]: inactive

CC(=O)C(C)=CC1C(C)=CCCC1(C)C (stereo unspecified)
outcome [1]: inactive

NCC1(Cc2noc(=O)[nH]2)CCCCC1
outcome [1]: inactive

O=C(OCCCCCOC(=O)c1ccccc1)c1ccccc1
outcome [10]: inactive
outcome [1]: inactive
outcome [4]: inactive
outcome [6]: inactive

C=CCOC(=O)c1ccccc1C(=O)OCC=C
outcome [2]: inactive

NC(=O)Cn1c(=O)cc(CCN2CCN(c3nccc4sccc34)CC2)c2ccc(F)cc21
outcome [7]: inactive

CN1CCN(Cc2cc(-c3ccc4[nH]c(=O)oc4c3)co2)[C@@H](c2ccc(F)cc2)C1
AC50 [7]: 22 µM (active)

CC(C)(C)c1cc(O)c(C(C)(C)C)cc1O
outcome [6]: inactive

COc1cc(-c2nc(NC(=O)c3cc4cc(C)cc(C)c4n3CC(=O)O)sc2CCC2CCCCC2)c(OC)cc1Cl
AC50 [3]: 30.3 µM (active)
AC50 [6]: 7.16 µM (active)

CC1=C(/C=C/C(C)=C/C=C/C(C)=C/CO)C(C)(C)CCC1
outcome [1]: inactive
outcome [9]: inactive
outcome [5]: inactive
outcome [8]: inactive
outcome [6]: inactive
